From the supplement of paper PMC11732987, “Enantioselective OTUD7B fragment discovery through chemoproteomics screening and high-throughput optimisation” (Communications Chemistry, 2025) come the findings set out here.

Values without a mark were called inactive.

Experiment in all cases: log2 ratio of Biotin-Ahx-Ub-VS probe labelling (fragment/DMSO); higher = less target engagement (more negative = stronger competition), active = hit call of the paper (q ≤ 0.05, log2 ratio ≤ -1)
Conditions in all cases: compound concentration: 200 uM; treatment time: 3 h

The target of one assay is T1, OTUD6B (UniProt Q8N6M0).
T1 sequence (whole entry): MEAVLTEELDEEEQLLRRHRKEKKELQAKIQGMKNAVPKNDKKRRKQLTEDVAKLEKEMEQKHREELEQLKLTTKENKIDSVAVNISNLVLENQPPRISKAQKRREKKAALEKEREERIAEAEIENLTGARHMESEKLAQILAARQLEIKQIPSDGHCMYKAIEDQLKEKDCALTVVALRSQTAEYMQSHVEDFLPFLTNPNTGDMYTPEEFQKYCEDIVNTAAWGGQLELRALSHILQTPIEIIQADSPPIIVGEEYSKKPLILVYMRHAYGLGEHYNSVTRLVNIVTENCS
Summed up: (§1)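 Triplicate samples of HEK293T lysate, 495 µg each, received fragment at 200 µM or vehicle for 3 h, followed by Biotin-Ahx-Ub-VS (0.5 µM final) for 1 h. After NeutrAvidin enrichment of labelled DUBs and LysC/trypsin digestion, peptides were run by diaPASEF LC-MS/MS. The values are average log2 fragment/vehicle ratios from global-median-normalised Spectronaut label-free quantities, tested by unpaired t-test on proteins having ≥2 unique peptides.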

In the next assay the target is T2, OTUD7B (UniProt Q6GQQ9).
T2 sequence (whole entry): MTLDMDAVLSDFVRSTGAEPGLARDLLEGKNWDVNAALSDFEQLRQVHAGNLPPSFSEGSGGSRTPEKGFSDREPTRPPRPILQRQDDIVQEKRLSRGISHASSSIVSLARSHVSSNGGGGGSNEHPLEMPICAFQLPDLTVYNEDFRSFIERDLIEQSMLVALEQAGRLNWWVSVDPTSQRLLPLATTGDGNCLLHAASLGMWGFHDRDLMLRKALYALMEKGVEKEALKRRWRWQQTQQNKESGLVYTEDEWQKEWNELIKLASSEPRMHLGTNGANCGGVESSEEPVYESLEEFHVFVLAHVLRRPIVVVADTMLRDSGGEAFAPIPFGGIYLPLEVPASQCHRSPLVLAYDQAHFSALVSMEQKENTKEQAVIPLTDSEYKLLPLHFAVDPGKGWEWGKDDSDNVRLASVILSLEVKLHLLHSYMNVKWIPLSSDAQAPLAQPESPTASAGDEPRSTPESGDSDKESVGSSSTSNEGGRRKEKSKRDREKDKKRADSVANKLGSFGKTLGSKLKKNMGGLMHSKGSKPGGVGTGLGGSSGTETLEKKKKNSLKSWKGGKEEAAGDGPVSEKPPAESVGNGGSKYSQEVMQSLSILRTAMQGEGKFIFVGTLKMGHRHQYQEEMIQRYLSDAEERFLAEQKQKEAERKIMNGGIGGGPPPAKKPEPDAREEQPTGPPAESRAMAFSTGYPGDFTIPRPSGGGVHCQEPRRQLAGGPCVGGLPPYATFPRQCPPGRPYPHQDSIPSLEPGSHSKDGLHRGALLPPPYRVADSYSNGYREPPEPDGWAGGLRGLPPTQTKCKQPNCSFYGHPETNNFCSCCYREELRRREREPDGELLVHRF
A digest of the protocol:
as §1

In a further assay the target is PRPF8 (UniProt Q6P2Q9). A digest of the protocol: as §1
Another assay concerns the target T3, PSMD7 (UniProt P51665).
T3 sequence (whole entry): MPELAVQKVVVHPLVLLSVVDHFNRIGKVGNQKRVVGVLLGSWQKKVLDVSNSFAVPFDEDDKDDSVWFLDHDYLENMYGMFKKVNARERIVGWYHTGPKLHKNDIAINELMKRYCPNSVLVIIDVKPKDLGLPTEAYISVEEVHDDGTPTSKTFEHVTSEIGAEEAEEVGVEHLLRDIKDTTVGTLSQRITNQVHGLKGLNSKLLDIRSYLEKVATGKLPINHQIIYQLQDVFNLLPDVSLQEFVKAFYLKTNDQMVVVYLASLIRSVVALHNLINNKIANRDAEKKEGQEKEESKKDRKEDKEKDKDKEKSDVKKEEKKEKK
A digest of the protocol:
as §1

The next assay concerns the target UCHL1 (UniProt P09936). Summed up: as §1
Another assay has as its target T4, UCHL3 (UniProt P15374).
T4 sequence (whole entry): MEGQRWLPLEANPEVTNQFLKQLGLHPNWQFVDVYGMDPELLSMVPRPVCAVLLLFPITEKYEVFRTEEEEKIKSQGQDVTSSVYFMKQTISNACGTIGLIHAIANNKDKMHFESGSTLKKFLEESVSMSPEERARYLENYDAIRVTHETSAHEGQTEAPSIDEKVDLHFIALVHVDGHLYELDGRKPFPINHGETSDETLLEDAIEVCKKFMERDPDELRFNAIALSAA
Summed up: as §1

The next assay concerns the target T5, UCHL5 (UniProt Q9Y5K5).
T5 sequence (whole entry): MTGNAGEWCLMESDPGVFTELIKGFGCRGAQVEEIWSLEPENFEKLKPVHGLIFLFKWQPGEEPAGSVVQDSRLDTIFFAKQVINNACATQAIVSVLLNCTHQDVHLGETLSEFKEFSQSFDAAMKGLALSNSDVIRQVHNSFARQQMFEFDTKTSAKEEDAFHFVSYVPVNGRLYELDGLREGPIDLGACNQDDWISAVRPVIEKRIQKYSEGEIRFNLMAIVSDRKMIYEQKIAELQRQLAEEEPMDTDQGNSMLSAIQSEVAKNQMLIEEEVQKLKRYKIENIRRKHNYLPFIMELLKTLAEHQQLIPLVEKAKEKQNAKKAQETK
Summed up:
as §1

The next assay addresses USP10 (UniProt Q14694). A digest of the protocol: as §1
Another assay deals with T6, USP15 (UniProt Q9Y4E8).
T6 sequence (whole entry): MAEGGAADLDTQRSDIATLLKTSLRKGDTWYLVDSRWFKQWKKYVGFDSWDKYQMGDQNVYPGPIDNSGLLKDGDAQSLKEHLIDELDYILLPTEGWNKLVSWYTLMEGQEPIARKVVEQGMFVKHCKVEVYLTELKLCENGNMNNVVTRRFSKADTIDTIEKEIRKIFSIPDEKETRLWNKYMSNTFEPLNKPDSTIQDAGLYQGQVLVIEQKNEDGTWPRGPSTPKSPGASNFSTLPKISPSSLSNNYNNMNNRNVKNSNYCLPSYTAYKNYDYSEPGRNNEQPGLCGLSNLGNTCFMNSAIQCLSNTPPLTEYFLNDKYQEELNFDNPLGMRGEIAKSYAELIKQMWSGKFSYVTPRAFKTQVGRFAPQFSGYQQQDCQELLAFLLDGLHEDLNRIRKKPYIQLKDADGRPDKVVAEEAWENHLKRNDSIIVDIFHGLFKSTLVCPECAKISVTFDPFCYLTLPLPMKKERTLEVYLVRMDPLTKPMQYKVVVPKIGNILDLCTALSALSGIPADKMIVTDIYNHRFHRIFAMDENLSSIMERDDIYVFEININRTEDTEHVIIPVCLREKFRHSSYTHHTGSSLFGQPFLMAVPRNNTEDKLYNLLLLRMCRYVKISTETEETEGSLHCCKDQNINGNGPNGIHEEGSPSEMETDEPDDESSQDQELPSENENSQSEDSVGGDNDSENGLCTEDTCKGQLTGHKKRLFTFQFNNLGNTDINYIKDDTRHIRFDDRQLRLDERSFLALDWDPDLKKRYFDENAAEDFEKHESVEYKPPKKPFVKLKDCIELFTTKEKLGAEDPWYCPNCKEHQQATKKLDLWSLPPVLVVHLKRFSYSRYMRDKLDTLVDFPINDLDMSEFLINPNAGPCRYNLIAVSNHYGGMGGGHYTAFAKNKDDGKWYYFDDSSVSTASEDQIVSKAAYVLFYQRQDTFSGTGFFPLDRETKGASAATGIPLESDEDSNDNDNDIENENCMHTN
A digest of the protocol:
as §1

The next assay concerns the target USP16 (UniProt Q9Y5T5). A digest of the protocol: as §1

Sequence of USP10 (Q14694 whole entry): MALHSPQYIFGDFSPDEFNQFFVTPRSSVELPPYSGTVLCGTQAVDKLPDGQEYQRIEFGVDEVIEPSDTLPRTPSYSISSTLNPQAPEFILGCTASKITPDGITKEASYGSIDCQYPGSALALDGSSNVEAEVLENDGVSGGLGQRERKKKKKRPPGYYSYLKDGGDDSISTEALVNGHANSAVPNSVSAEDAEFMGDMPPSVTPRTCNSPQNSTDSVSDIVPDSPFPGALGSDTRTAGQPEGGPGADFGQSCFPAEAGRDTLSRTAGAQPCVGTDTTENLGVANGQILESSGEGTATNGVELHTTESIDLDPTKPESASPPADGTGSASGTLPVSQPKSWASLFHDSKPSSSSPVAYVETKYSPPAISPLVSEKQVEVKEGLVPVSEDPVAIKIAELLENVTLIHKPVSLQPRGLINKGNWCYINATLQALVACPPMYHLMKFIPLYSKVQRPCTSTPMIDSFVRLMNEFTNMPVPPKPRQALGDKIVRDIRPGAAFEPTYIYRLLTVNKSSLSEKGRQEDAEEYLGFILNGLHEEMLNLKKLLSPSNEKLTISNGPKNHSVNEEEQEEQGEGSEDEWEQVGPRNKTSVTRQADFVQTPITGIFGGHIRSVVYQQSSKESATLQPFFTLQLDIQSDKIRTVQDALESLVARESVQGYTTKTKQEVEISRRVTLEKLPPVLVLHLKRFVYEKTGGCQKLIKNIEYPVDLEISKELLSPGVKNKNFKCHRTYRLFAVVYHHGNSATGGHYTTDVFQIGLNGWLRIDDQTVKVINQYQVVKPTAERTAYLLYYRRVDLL
Sequence of UCHL1 (P09936 whole entry, looked up): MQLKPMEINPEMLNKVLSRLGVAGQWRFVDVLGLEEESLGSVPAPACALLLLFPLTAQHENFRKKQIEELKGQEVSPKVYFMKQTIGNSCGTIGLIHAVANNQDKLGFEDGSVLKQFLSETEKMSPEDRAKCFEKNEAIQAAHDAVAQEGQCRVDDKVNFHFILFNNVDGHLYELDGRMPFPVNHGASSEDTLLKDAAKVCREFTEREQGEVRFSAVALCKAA
Sequence of USP16 (Q9Y5T5 whole entry, looked up): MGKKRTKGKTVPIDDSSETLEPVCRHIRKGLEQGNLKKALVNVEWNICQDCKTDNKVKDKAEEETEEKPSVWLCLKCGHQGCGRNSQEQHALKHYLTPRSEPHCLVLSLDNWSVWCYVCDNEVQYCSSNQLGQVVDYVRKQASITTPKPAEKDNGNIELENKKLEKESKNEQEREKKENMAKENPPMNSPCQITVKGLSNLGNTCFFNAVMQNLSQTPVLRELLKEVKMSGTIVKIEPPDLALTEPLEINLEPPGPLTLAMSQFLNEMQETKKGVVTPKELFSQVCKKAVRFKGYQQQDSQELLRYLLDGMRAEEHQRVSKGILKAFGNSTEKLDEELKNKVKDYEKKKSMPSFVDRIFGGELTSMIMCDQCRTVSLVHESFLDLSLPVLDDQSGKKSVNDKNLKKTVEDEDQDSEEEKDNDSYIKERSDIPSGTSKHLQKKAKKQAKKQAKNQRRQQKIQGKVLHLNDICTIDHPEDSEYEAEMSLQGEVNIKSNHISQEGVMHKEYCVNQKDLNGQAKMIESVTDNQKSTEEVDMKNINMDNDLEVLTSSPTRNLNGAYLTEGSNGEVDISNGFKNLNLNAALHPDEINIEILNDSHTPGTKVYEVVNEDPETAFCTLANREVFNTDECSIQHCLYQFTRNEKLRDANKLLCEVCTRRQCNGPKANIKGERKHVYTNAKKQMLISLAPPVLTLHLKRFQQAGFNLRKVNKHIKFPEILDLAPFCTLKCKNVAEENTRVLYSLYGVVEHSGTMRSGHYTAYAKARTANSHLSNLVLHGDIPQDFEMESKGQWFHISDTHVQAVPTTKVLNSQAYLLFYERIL

For `COc1ccc(C2CCCN2C(=O)CCl)c(OC)c1` (stereo not given), the “log2 ratio of Biotin-Ahx-Ub-VS probe labelling” value (from here on “log2 ratio”) with OTUD6B is -0.302; in the assay with OTUD7B, -0.122; with PRPF8, 0.164; with PSMD7, -0.138; in the assay with UCHL1 it was -1.67 (active); with UCHL3, -1.75 (active). The “log2 ratio” value was -0.34 with UCHL5, -0.166 with USP10, -0.424 with USP15 and -0.285 with USP16.
On to `CC(=O)C1CCCCN1C(=O)CCl` (stereo not given), for which the “log2 ratio” value in the assay with OTUD6B is 0.00453; with OTUD7B, -0.279; with PRPF8, 0.0549; with PSMD7, 0.203; in the assay with UCHL1, -1.44 (active); in the assay with UCHL3 it was 0.181. In addition, the “log2 ratio” value in the assay with UCHL5 was -0.0871; in the assay with USP10 it was -0.0595; in the assay with USP15, -0.162; with USP16, -0.109.
Turning to `Cc1ccc(N2CCC(NC(=O)CCl)C2=O)cc1` (stereo not given), the “log2 ratio” value in the assay with OTUD6B is 0.0252; with OTUD7B, -0.741; with PRPF8 it was -0.0776; with PSMD7 it was 0.0257; with UCHL1 it was -1.67 (active); with UCHL3, 0.299. Also, the “log2 ratio” value with UCHL5 was -0.0673; in the assay with USP10 it was -0.174; with USP15, 0.106; with USP16, -0.702.
With `CN(CCC(O)c1ccc(Br)cc1)C(=O)CCl` (stereo not given), the “log2 ratio” value is -0.0417 with OTUD6B; -1.37 (active) with OTUD7B; 0.169 with PRPF8; -0.221 with PSMD7; -1.61 (active) with UCHL1; -0.26 with UCHL3. Besides, the “log2 ratio” value was -0.331 with UCHL5, -0.142 in the assay with USP10, -0.337 with USP15 and 0.00689 with USP16.
Consider `CCN1C(=O)C2CN(C(=O)CCl)CCN2C1=O` (stereo not given), for which the “log2 ratio” value with OTUD6B was -0.0446; with OTUD7B, -0.649; in the assay with PRPF8 it was 0.0726; with PSMD7, 0.0575; in the assay with UCHL1 it was -1.56 (active); with UCHL3 it was 0.629. The “log2 ratio” value was -0.0935 with UCHL5, -0.0852 in the assay with USP10, -0.265 with USP15 and -0.656 with USP16.
Regarding `Cl.O=C(CCl)N1CCn2ncc(O)c2C1`, the “log2 ratio” value in the assay with OTUD6B was -0.223; in the assay with OTUD7B it was -1.54 (active); with PRPF8, 0.218; with PSMD7, -0.249; with UCHL1, -1.49 (active); in the assay with UCHL3 it was -0.188. In addition, the “log2 ratio” value with UCHL5 was -1.12 (active); with USP10, -0.00467; in the assay with USP15 it was -0.99; with USP16, -0.0885.
With `CN(C(=O)CCl)c1nc2ccccc2s1`, the “log2 ratio” value was -0.243 with OTUD6B; -0.119 in the assay with OTUD7B; 0.183 in the assay with PRPF8; 0.069 with PSMD7; -0.925 with UCHL1; 0.484 in the assay with UCHL3. The “log2 ratio” value with UCHL5 is -0.343; in the assay with USP10 it was -0.116; with USP15, -0.217; with USP16 it was 0.0425.
